Rows were chosen to be rich in hits. Some 5.9% of all compounds tested hit in one or more screens of this group.
RORgamma inh: qHTS for inhibitors of ROR gamma transcriptional activity; Drosophila S2 Gal4-RORgamma UAS-luciferase reporter, 20 h; Potency, µM (titrated, usually from 53.6 µM), usual class: inhibitors; actives 5.4% (n = 310,000); AID 2551, 2010; further: nearly all actives have a fitted effect of over 60% in size
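Using a luciferase readout, inhibitors were identified by reduced reporter activity in Drosophila cells coexpressing a copper-inducible Gal4–ROR gamma fusion and UAS-driven Photinus luciferase, incubated 20 hr after 700 uM copper sulfate.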
TrxR1 substrate: qHTS Assay for Substrates of Mammalian Selenoprotein Thioredoxin Reductase 1 (TrxR1): qHTS. Thioredoxin reductase 1, cytoplasmic (Rattus norvegicus), O89049. purified TrxR1 substrate turnover, NADPH consumption readout. Potency, µM (highest dose often 114 µM). actives 0.01% (n = 390,000). AID 588456, 2011; further: nearly all actives have a fitted effect of over 50% in size
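Rat TrxR1, dispensed at 90 nM, was prereduced with 400 uM NADPH (final) for 5 min at ~22 deg C, then incubated with compound 15 min before 400 uM selenite. A first-read NADPH fluorescence drop versus no-compound background flagged substrates.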
Coupling enz: qHTS Assay for Inhibitors of Fructose-1,6-bisphosphate Aldolase from Giardia Lamblia: Coupling assay counterscreen. coupling enzyme system counterscreen, AmpLite Red fluorescence. activity change, negative = inhibition, % at 58.2 µM, hits read low. actives 0.67% (n = 290,000). AID 2472, 2010; in the data active means activity change below about -30%
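First, compound is pin-transferred into glyceraldehyde-3-phosphate coupling-enzyme reagent at 57.5 uM final and held 10 min at RT. Next, substrate, coupling system and AmpLite Red are added. After 20 min RT, fluorescence (525/598 nm) is read.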
TrxR1 inh: qHTS Assay for Inhibitors of Mammalian Selenoprotein Thioredoxin Reductase 1 (TrxR1): qHTS; Thioredoxin reductase 1, cytoplasmic (Rattus norvegicus), O89049; Potency, µM (top dose mostly 114 µM), actives largely listed as inhibitors; actives 1% (n = 390,000); recombinant rTrxR1, NADPH fluorescence consumption, selenite substrate; further: nearly all actives have a fitted effect of over 65% in size
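Rat TrxR1 (90 nM in the dispensed reagent) was pre-reduced with 400 uM NADPH for 5 min at room temperature, then incubated with compound for 15 min. After 400 uM selenite was added, NADPH fluorescence (Ex 340/Em 450 nm) was followed for 8 min.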
GALK inh: qHTS Assay for Inhibitors of Human Galactokinase (GALK); P51570; Purified GALK, Kinase-Glo residual ATP luminescence; actives 0.007% (n = 270,000); Potency, µM (highest dose often 57.5 µM), most hits filed as inhibitors
Target sequence (P51570 whole entry, looked up): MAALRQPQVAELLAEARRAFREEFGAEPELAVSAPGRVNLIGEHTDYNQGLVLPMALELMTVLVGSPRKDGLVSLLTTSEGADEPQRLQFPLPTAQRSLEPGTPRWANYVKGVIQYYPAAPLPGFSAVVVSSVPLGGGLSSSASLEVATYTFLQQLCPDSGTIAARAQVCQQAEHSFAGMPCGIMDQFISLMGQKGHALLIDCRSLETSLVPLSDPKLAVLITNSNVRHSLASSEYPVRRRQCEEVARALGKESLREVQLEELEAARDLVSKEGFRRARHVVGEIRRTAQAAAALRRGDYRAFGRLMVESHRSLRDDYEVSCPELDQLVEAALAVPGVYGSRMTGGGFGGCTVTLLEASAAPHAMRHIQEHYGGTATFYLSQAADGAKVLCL
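Compounds were pin-transferred into ATP buffer (35 uM final), then GALK plus galactose (5 nM, 100 uM final) was added. After 1 h at room temperature, Kinase-Glo Plus was added and luminescence read after 10 min.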
VP16 counter: VP16 counterscreen qHTS for inhibitors of ROR gamma transcriptional activity | actives 3.5% (n = 310,000) | Potency, µM (highest dose often 53.6 µM), most hits filed as inhibitors | Drosophila S2 Gal4-VP16 UAS-luciferase, luminescence, 20 h | AID 2546, 2010;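 further: Gal4-VP16 expression switched on by copper sulfate through the metallothionein promoter; nearly all actives have a fitted effect of over 50% in size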
Of the large screens only hits and unclear results are named; the others gave an inactive call; ! = not active in a repeat. Unless noted, the call rests on the fitted dose curve; in most records, active means well fitted curve in the direction sought with a large enough effect; inconclusive means small, poorly fitted or top-dose-only effect, or another doubt; inactive means no such curve, though single readings can be large; an effect the other way counts as inactive or inconclusive.

O=C(O)c1cccc(NC(=S)N/N=C/c2ccccc2OCc2ccc(Br)cc2)c1	RORgamma inh 13µM
Cc1ccc(S(=O)(=O)Nc2ccc(C(=O)N3CCCC3)cc2)c(C)c1NS(C)(=O)=O	none
Cc1ccc(OCC(=O)N/N=C/c2cn(Cc3ccccc3)c3ccccc23)cc1	RORgamma inh 5µM, VP16 counter 7.1µM
C=CCNC(=S)NNC(=O)c1cc(-c2cccnc2)nc2ccccc12	none
CC(C)c1ccc(/C=N/NC(=O)c2nnn(-c3nonc3N)c2CN2CCOCC2)cc1	none
CC(C)c1ccc(C2CC(c3ccc(Br)cc3)=NN2C(N)=S)cc1 (stereo not drawn)	RORgamma inh 1.78µM, VP16 counter 5.62µM (no result: GALK inh)
COc1ccc(/C=N/Nc2nc(Nc3ccccc3)nc(N3CCCCC3)n2)cc1OC	none
Cc1ccc(C(=O)N/N=C2\SCC(=O)N2c2cc(C)ccc2C)cc1	RORgamma inh inconclusive, VP16 counter 13µM
COc1cc([N+](=O)[O-])cc(/C=N/NC(=O)CSc2ccccn2)c1O	RORgamma inh 0.63µM, VP16 counter 6.3µM (no result: GALK inh)
O=S(=O)(Nc1ccc(Cc2ccncc2)cc1)c1ccc(Cl)c(Cl)c1	VP16 counter inconclusive
Clc1ccc(Cn2c(-c3cccnc3Cl)nc3ccccc32)cc1	none (no result: GALK inh)
O=C1CSC(c2ccccc2)N1CC12CC3CC(CC(O)(C3)C1)C2 (stereo not drawn)	none
Cc1nc(NC(=O)c2ccc(Br)o2)ccc1Br	none (no result: RORgamma inh, VP16 counter)
COc1ccc(CNC(=S)Nc2ccccc2F)cc1	RORgamma inh inconclusive, VP16 counter 17.8µM
COc1ccc(N2CCN(CC(O)COc3ccc(C(C)C)c(C)c3)CC2)cc1 (stereo not drawn)	none (no result: RORgamma inh, Coupling enz, GALK inh, VP16 counter)
O=C(/C=C/c1ccc(O)cc1)c1ccc(NC2=C(N3CCCCC3)C(=O)c3ccccc3C2=O)cc1	RORgamma inh 0.32µM, Coupling enz -46, TrxR1 inh 45µM, VP16 counter inconclusive
O=C(CCCl)Nc1nnc(SCC(=O)NC2CCCC2)s1	TrxR1 inh inconclusive, VP16 counter 2µM
COc1ccc(NC(=O)CC2C(=O)N(c3ccc(OC)cc3)C(=S)N2NC(=O)c2cccc(F)c2)cc1 (stereo not drawn)	RORgamma inh 12.6µM, VP16 counter inconclusive
COc1ccc(N/N=C/c2c(C(=O)O)ccc3ccccc23)cc1	RORgamma inh 1.41µM, VP16 counter 4.47µM
N=c1oc2ccc3ccccc3c2cc1C(N)=S	RORgamma inh 6.3µM, VP16 counter inconclusive
COc1ccc(Cl)cc1N1C(=NC(=O)C2CCCO2)SC2CS(=O)(=O)CC21 (stereo not drawn)	none
Cc1cccc(NS(=O)(=O)c2ccc(C(=O)NCCCN3CCOCC3)cc2)c1C	none (no result: Coupling enz)
O=c1c(Cc2ccccc2)c(O)nc2n1CCS2	none (no result: GALK inh)
O=C(c1ccc(C(=O)N2CCN(c3ccccc3F)CC2)nc1)N1CCN(c2ccccc2F)CC1	none
COCCNC(=S)N/N=C(\C)c1cccc(OC)c1	RORgamma inh 4µM, VP16 counter inconclusive
CCC(C)[C@H]1CNCCN1CCc1cccc(F)c1 (stereo partly drawn)	none (no result: RORgamma inh, Coupling enz, GALK inh, VP16 counter)
CCCCCCc1cc2cc(C(=O)Nc3ccccc3)c(=O)oc2cc1O	RORgamma inh inconclusive, TrxR1 inh inconclusive, VP16 counter 4.5µM
COc1ccccc1NC1=C(N2CCCCC2)C(=O)c2ccccc2C1=O	Coupling enz -51, VP16 counter inconclusive
CCn1c(SCC(=O)N/N=C/C=C/c2ccco2)nc2ccccc21	RORgamma inh inconclusive, TrxR1 inh 45µM, VP16 counter 16µM
CCOc1ccc(-n2nc(CO)c(C(=O)NCCCc3ccccc3)n2)cc1	none (no result: RORgamma inh, Coupling enz, GALK inh, VP16 counter)
O=C(Cc1ccc([N+](=O)[O-])cc1)N/N=C/c1ccc([N+](=O)[O-])o1	TrxR1 inh 14µM, VP16 counter inconclusive
O=C(/C=C/c1ccccc1)NC(=S)NNC(=O)Cc1cccs1	RORgamma inh 2.5µM, VP16 counter 5µM
CCc1cc2c(Sc3nc4ccccc4s3)ncnc2s1	RORgamma inh 8.9µM, VP16 counter inconclusive
COC(=O)CS(=O)(=O)c1nnc([C@H](Cc2ccccc2)NC(=O)OC(C)(C)C)o1	RORgamma inh inconclusive, TrxR1 inh 1.3µM, VP16 counter inconclusive
S=C(Nc1ccccn1)c1ccccn1	RORgamma inh 7.1µM, VP16 counter 3.2µM
c1csc(CNc2ncnc3sccc23)c1	none (no result: RORgamma inh, Coupling enz, GALK inh, VP16 counter)
Cc1cc(-c2ccc(C)c(S(=O)(=O)NCc3cccc(Br)c3)c2)on1	none
CCc1nn(C(CC)C(=O)NCc2ccc(OC)c(OC)c2)c(=O)c2cc3oc(C)cc3n12 (stereo not drawn)	none (no result: RORgamma inh, Coupling enz, GALK inh, VP16 counter)
CC(/C=C/c1ccccc1)=N\Nc1nc(C)cc(C)n1	RORgamma inh 0.45µM, VP16 counter 5µM (no result: GALK inh)
COc1ccccc1CCNC(=O)C(=O)NCC1OCCN1S(=O)(=O)c1ccc(Br)cc1 (stereo not drawn)	RORgamma inh inconclusive, VP16 counter 35.5µM
Cc1c(C(=O)c2ccccc2)c(=O)n(C)c(=O)n1C	none
COc1ccc(N=C(C)C2=C(O)c3ccccc3C2=O)cc1	VP16 counter inconclusive
O=C(O)CSc1c(-c2ccccc2)c2cc(Cl)ccc2[nH]c1=O	RORgamma inh inconclusive, VP16 counter inconclusive
C/C(=N\NC(=O)c1ccco1)c1cc(Cl)sc1Cl	RORgamma inh inconclusive (no result: Coupling enz)
Cc1ccn2cc(-c3cccc([N+](=O)[O-])c3)nc2c1	RORgamma inh 10µM, VP16 counter inconclusive
O=C(Nc1nnc(-c2ccccc2)o1)c1ccc(Cl)cc1	RORgamma inh 0.71µM, VP16 counter 1.4µM
C/C(CC(=O)NC1CCCC1)=N\NC(=O)C1CCCCC1	RORgamma inh 15.8µM
Cc1nc2ccccc2n1CCc1nc2c3ccccc3nc(=S)n2[nH]1	RORgamma inh 3.5µM, TrxR1 inh inconclusive, VP16 counter 10µM
CCOC(=O)NC(=S)Nc1cccc(NC(=S)NC(=O)OCC)c1	RORgamma inh 7.08µM, VP16 counter inconclusive
COC(=O)C1(C)Nc2ccccc2C(=O)N1c1ccccc1C (stereo not drawn)	none
Oc1ccc(/C=N/Nc2cc(N3CCOCC3)nc(N3CCOCC3)n2)cc1O	TrxR1 substrate inconclusive, TrxR1 inh inconclusive, VP16 counter inconclusive
C=C(C)CNC(=S)N/N=C/c1ccc(N2CCOCC2)cc1	RORgamma inh 2µM, VP16 counter 5µM
CCOc1ccc(NC(=S)NC23CC4CC(CC(C4)C2)C3)cc1	RORgamma inh 3.16µM, VP16 counter 2.82µM

Source: PubChem (National Center for Advancing Translational Sciences (NCATS))
